According to PubChem BioAssay AID374 (University of Pittsburgh Molecular Library Screening Center, 2006):
In all, about 65,000 compounds went through this assay and about 100 (0.15%) were called active.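 How the source made its calls: active means inhibition above about 50% (limit read from the data); inconclusive means inhibition over screen mean plus 3 SD, below that limit; inactive means the rest.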 Shown is part of a subset that was picked to be rich in actives.

These compounds were tested against Dual specificity protein phosphatase 1 (Homo sapiens) (UniProt P28562) (assay: blockers of human DUSP1 activity – biochemical, in vitro, primary screen (AID 374;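 further: 0% = DMSO max control wells and 100% = wells with enzyme stopped by NaOH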)). Settings: recombinant MKP-1, OMFP hydrolysis fluorescence; hits give high values;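 compounds tested at a single concentration somewhere between 10 and 100 µM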.
Dual specificity protein phosphatase 1 (Homo sapiens), sequence (P28562 whole entry, looked up): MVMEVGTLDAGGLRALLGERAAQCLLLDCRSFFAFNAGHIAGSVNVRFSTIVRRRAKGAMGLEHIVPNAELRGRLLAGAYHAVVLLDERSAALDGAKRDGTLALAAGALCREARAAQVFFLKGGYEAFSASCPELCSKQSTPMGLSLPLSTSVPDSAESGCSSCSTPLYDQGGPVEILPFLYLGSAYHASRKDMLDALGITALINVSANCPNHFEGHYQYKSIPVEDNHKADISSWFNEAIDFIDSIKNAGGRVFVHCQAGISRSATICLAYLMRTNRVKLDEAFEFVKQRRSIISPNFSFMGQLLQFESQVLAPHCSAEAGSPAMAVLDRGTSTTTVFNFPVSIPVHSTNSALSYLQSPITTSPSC

inhibition, inactive:
CCOC(=O)CN1C(=O)C(O)(CC(=O)c2ccccn2)c2ccccc21 (centres undefined) -1.14%
CC1CCCCN1CC(=O)NCc1ccc2c(c1)OCO2 (centres undefined) 11.8%
O=C(CCS(=O)(=O)Cc1ccccc1F)NCCCN1CCCCC1 5.21%
CN(C)CCCn1c(N)c(C#N)c2nc(C#N)c(C#N)nc21 2.01%
CCC(=O)Nc1ccccc1N1CCN(S(C)(=O)=O)CC1 6.41%
CCc1ccccc1N(CC(=O)NCCSCc1ccco1)S(C)(=O)=O -0.33%
CCCOc1cccc(C(=O)Nc2nnn(CCC)n2)c1 -1.6%
CC(=NC1CCN(Cc2ccccc2)CC1)c1c(O)[nH]c(=O)[nH]c1=O -4.49%
Cc1cccc(C)c1NC(=O)N1CC=C(n2c(=O)[nH]c3ccccc32)CC1 -1.96%
CC(CN1CCCCC1)OC(=O)c1ccccc1Cl (centres undefined) -18.9%
CCCNc1ncnc2sc(C)c(C)c12 6.02%
Cc1cc(C)c(NC(=O)CS(=O)CC(=O)Nc2cccnc2)c(C)c1 (centres undefined) -12.3%
COc1ccccc1N1CCN(C(=O)CSc2nnc(-c3ccoc3C)o2)CC1 2.49%
CCOC(=O)c1cc2c(n(-c3ccc(C)cc3)c1=O)CCCC2=O 3.58%
Cc1c(C)c2cc3c4c(oc3c(C)c2oc1=O)CCCC4 10%
CC(=O)OCc1cc(=O)n(C)c(=O)n1C 15.5%
Cn1c(=O)c2c(nc(OCc3cccnc3)n2Cc2ccccc2)n(C)c1=O -22.4%
CC(C)CNC(=O)C1CCCN(S(=O)(=O)c2ccc(-n3cnnn3)cc2)C1 (centres undefined) 10.4%
O=C(Oc1cccnc1)c1cc2ccccc2oc1=O 10.3%
Nc1ncc(-c2cc3ccccc3oc2=O)s1 -7.46%
O=C(Cn1nnc(-c2ccc(CN3CCOCC3)cc2)n1)NC1CCCCC1 -10.1%
CC/C(=N\O)C(C)(C)/[N+]([O-])=C/c1ccc(Br)cc1 4.53%
COc1ccc2c(CC(=O)Nc3nnc(C4CC4)s3)coc2c1 11.4%
O=C(Nc1c(Cl)cccc1Cl)C1CCC1 -12.7%
CSC1=N/C(=C\C=C\c2cccs2)C(=O)S1 -1.19%
COC(=O)C1C(=O)CC(C)(O)C(C(=O)OC)C1c1ccc2c(c1)OCO2 (centres undefined) 4.11%
CCOc1ccc(C(=O)NC2CCN(S(=O)(=O)CC)CC2)cc1 -10.3%
CCCc1nc(-c2ccccc2O)n(-c2ccccc2)n1 -14.3%
Cn1cccc1C(=O)NC(=O)COC(=O)Cc1coc2ccc3ccccc3c12 31.4%
COc1ccc(S(=O)(=O)Nc2ccc(S(=O)(=O)N3CCCCC3)cc2)cc1OC -11.3%
O=C(O)c1ccc(COCC(F)(F)F)cc1 5.73%
CN1C(=O)c2ccc(NC(=O)C3CCCCC3)cc2C1=O 16.2%
COc1ccc(C(c2nnnn2Cc2cccs2)N2CCN(c3ccccc3)CC2)cc1OC (centres undefined) -17.2%
COc1ccc(-n2c(SCC(=O)NCc3cccs3)nnc2-c2ccoc2C)cc1 -10%
Cn1c(=O)c(C(=O)Nc2ncccn2)c(O)c2ccccc21 1.1%
Cc1oc2nc(SCC(=O)NCc3cccnc3)nc(N)c2c1C 32.5%
CNC(=O)C1CC(=O)N(Cc2ccc3c(c2)OCO3)C(=Nc2ccc(F)cc2)S1 (centres undefined) 4.87%
Cc1ccc(-n2nc3c(c2NC(=O)c2ccc4c(c2)OCO4)CSC3)c(C)c1 28.8%
CCS(=O)(=O)N1CCN(C(=O)c2cccs2)CC1 0.17%
Cc1nn(-c2ccccc2)c2c1C(=O)NC(=O)C(C)(C)C2 -21.3%
O=C(CSc1nnc(-c2ccco2)n1-c1ccccc1)NCCc1ccccc1 -9.86%
COCCCNC(=O)CCc1nc2cccnc2n1Cc1ccc(OC)cc1 2.57%
Cc1cc(N2C(=O)c3ccc(C(=O)NCc4ccccc4)cc3C2=O)no1 6.5%
CCOc1ccccc1C1CC(c2ccccc2)Nc2nc(N)nn21 (centres undefined) 5.12%
CC1=NC2(CCCc3c2no[n+]3[O-])N(O)C1(C)C (centres undefined) 10.4%
COc1ccc(OC)c(C(=O)c2coc3ccc(OC)cc23)c1 3.61%
COc1ccc(-n2ncc3c(N4CCc5ccccc54)ncnc32)cc1 -0.04%
O=C(Nc1ccc(S(=O)(=O)N2CCCCC2)cc1)c1cnccn1 -0.35%
CN1c2ccccc2-c2nc3ccccc3n2C1c1ccco1 (centres undefined) -25.5%
CC(C)COC(=O)c1ccc(NC(=O)C2C3C=CC(C3)C2C(=O)O)cc1 (centres undefined) 23.6%
CCCCOC(=O)c1[nH]c(C)c(C(=O)OC)c1C -26.1%
O=C(Nc1cnccn1)c1cccnc1 35.7%
O=C(Nc1ccccc1)N(Cc1cccnc1)Cc1ccco1 19.6%
CCOC(=O)C1CCCN(C(=O)c2cncc(Br)c2)C1 (centres undefined) -1.24%
O=C(c1ccco1)N1CCN(CC(=O)N(C2CCCCC2)C2CCS(=O)(=O)C2)CC1 (centres undefined) 8.56%
Cc1nc(-c2ccc(NC(=O)c3cccs3)cc2)cs1 -3.52%
Cc1cccc(N)c1SC1CCCCC1O (centres undefined) -21.7%
CCOC(=O)C1CCN(C(=O)CSc2cc(=O)n(C)c3ccccc23)CC1 3.52%
CCN(CC(=O)Nc1ccc2c(c1)OCCO2)Cc1cc(=O)oc2cc(C)c(C)cc12 12.7%
COc1ccccc1Nc1nc(N)nc(CN(C)C2CCCCC2)n1 -2.91%
Cn1c(C(=O)N2CCC(C(N)=O)CC2)cc2c(=O)n(C)c3ccccc3c21 8.99%
COc1ccc(C(=O)N(Cc2ccc(N(C)C)cc2)C2CCS(=O)(=O)C2)cc1 (centres undefined) 0.01%
CCOc1cc(-c2conc2N)cc(OCC)c1OCC 0.9%
O=C(O)CSCNC(=O)CC12CC3CC(CC(C3)C1)C2 -17.4%
CC(CCc1ccccc1)NC(=O)c1ccc(Br)o1 (centres undefined) 9.59%
OC(COc1ccccc1)Cn1cc(Br)cn1 (centres undefined) -0.2%
N#Cc1nc(Cc2cccc3ccccc23)oc1NCc1ccc2c(c1)OCO2 -0.11%
O=C(NC(=O)c1ccc(Cl)c(Cl)c1)OC1CCS(=O)(=O)C1 (centres undefined) 0.18%
O=S(=O)(c1cccs1)N1CCc2ccccc2C1 1.16%
COc1ccc(OCC(=O)N2CCN(C(=O)COc3ccccc3)CC2)cc1 3.4%
CC1=NCCN1S(=O)(=O)c1ccc(Br)c(C)c1 -0.35%
Cc1nnc(NC(=O)CSc2nccn2-c2cccc(C)c2C)s1 -0.12%
Cc1ccnc(N2CCN(C(=O)CSc3nc4ccccc4nc3N3CCCCC3)CC2)c1 6.59%
CCOc1ccc2nc(SC(CC)C(=O)Nc3cc(C)on3)sc2c1 (centres undefined) 2.57%
CCN(CC)P(=O)(C(NC(=O)OC)C(F)(F)C(F)(F)C(F)(F)C(F)F)N(CC)CC (centres undefined) 32.7%
COc1cccc(C2/C(=C(/O)c3ccc(F)cc3)C(=O)C(=O)N2CCN(C)C)c1 (centres undefined) 3.73%
Cc1nn(CC(=O)Nc2ccc3c(c2)nc(CN2CCCCC2)n3C)c(=O)c2ccccc12 21.5%
CC(=O)Nc1cc2ccc(OC(C)=O)cc2oc1=O 1.98%
CCOC(=O)C1C(=O)OC2(CCCC2)C1C(=O)OCC (centres undefined) 0.52%
CCOC(=O)N1CCN(CC(=O)c2c(C)[nH]c3ccccc23)CC1 1.62%
COc1ccc(F)cc1S(=O)(=O)Nc1ccc2c(c1)OCO2 12.4%
Cn1c(SCc2c(F)cccc2Cl)nnc1-c1cnccn1 4.26%
O=C(NCCN1CCOCC1)c1ccc2c(c1)ncn2C1CCCC1 -1.23%
CCOCCCNC(=O)c1c[nH]c2cc(C)ccc2c1=O 7.4%
Cc1ccc2nc(NCCCNC(=O)c3cnccn3)c(C#N)cc2c1 16.8%
COc1ccc(OC)c2sc(NC(=O)C3COc4ccccc4O3)nc12 (centres undefined) 10.2%
O=C(Cn1nnc2ccccc2c1=O)Nc1cc(C(F)(F)F)ccc1N1CCOCC1 36.2%
CC(C)(C)n1c(=O)[nH]c2c(c1=O)CCC2 21.8%
CCN1C(=O)CS/C1=N\c1nccs1 2.24%
COCCCNC(=O)CSc1nc2ccc(N3CCOCC3)cc2c(=O)n1CCc1ccccc1 25.1%

inhibition, active:
CCCCNC(=O)CSc1nnc(-c2ccco2)n1C 93.8%
O=C1c2cccnc2C(Nc2ccc(S(=O)(=O)N3CCCCCC3)cc2)N1Cc1ccccc1 (centres undefined) 51.4%
CCc1ccc(NC(=O)CSc2nc3ccccc3c(=O)n2CCN2CCOCC2)cc1 52.5%
Cc1cccc(N2CCN(C(=O)c3cc4c(=O)[nH]c5ccccc5c4n3C)CC2)c1C 50.9%
